D1 antag: Antagonist of Human D 1 Dopamine Receptor: qHTS. D(1A) dopamine receptor (Homo sapiens), P21728. HEK293 TREx D1 cells, calcium flux, dopamine EC80; active compounds read low. activity change, negative = inhibition, % at 10 µM. 360,000 tested, 3.2% active; in the data active means activity change below about -30%; further: on the % scale 0 is the no-effect control and ±100 the full control effect
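Kinetic fluorescence of a calcium dye serves as the read-out. D1-expressing Hek293 Trex cells, induced overnight at 30 C, are exposed to compound for 180 s before an EC80 dopamine addition, then read 180 s further.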
D1 PAM: Potentiators of Human D1 Dopamine Receptor: qHTS; HEK293 TREx D1 cells, calcium flux, dopamine EC20 potentiation; potentiation, % at 10 µM; 360,000 tested, 0.036% active; AID 504651, 2011; in the data active means potentiation above about 30%; further: 0% is about no effect
TRHR PAM: qHTS for Small Molecule Agonists and Allosteric Enhancers of Human TRH Receptor: Primary Screen for Enhancers | enhancement, % at 2 µM | Thyrotropin-releasing hormone receptor (Homo sapiens), P34981 | TRHR cells, fluo-8 calcium fluorescence, EC20 TRH enhancement | 360,000 tested, 0.66% active; in the data active means enhancement above about 30%; further: 0% is about no effect
Target sequence (P34981 whole entry, looked up): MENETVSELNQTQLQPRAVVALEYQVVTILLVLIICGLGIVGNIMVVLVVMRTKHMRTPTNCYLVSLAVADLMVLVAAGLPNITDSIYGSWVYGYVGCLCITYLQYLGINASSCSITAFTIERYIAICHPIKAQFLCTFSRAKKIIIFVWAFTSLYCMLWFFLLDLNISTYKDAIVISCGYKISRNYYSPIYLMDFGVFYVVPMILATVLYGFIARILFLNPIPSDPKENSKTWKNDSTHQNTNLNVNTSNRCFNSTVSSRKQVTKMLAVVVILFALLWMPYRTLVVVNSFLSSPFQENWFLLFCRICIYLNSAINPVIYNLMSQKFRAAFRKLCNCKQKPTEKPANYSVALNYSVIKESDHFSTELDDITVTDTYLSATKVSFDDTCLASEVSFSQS
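Enhancer read-out: after compound pinning and an initial kinetic agonist-mode read, an EC20 of TRH (10 nM final) was injected and fluo-8 calcium signal (Ex 480/Em 530) followed at 1 s/cycle for 100 cycles in TRHR-expressing cells.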
D1 ag: Allosteric Agonists of the Human D1 Dopamine Receptor: qHTS; D(1A) dopamine receptor (Homo sapiens), P21728; HEK293 T-REx D1 cells, calcium flux, agonist mode; activation, % at 2 µM; 360,000 tested, 1% active; AID 504660, 2011; further: 0% is about no effect
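Agonism was scored from calcium flux recorded over 180 s (1 read/s) after pintool compound addition, following a 10-cycle baseline. Cells were inducible force-coupled HEK293 TREx D1, plated overnight at 30 C and loaded with no-wash calcium dye.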
TRHR agonist: qHTS for Small Molecule Agonists and Allosteric Enhancers of Human TRH Receptor: Primary Screen for Agonists; AID 493084, 2011; Thyrotropin-releasing hormone receptor (Homo sapiens), P34981; 360,000 tested, 0.18% active; TRHR cells, calcium flux fluo-8, FDSS agonist mode; activation, % at 2 µM; further: 0% is about no effect
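Agonist-mode FDSS calcium read (Ex 480/Em 530, 1 s cycles) in 1536-well TRHR cells with fluo-8 dye, after 10-cycle baseline and 23 nL compound addition; TRH at EC20 (10 nM final) added afterwards for the enhancer phase.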
An asterisk follows results filed as active; . = no result given. Most compounds without a hit are left out; they make up all but 4.6% or so of the library. Unless noted, no stated cut-off is given here; in the data, active means activation above about 30%; inactive means the rest.

SMILES	D1 antag	D1 PAM	TRHR PAM	D1 ag	TRHR agonist
COc1cccc(NC(=O)c2sc3nc(C)c(C(=O)Nc4ccc(C)cc4C)c(-c4ccccc4Cl)c3c2N)c1	-31*	0	-2	10	1
CCOC(=O)C(C)Oc1ccc2c(CC)cc(=O)oc2c1C (stereo not drawn)	6	-3	-4	1	-1
CC(C)Oc1ccc(/C=C(/NC(=O)c2ccccc2)C(=O)NC(Cc2ccccc2)C(=O)O)cc1 (stereo not drawn)	-5	.	-3	2	0
CCOc1ccc(CNC(=O)CCS(=O)(=O)c2cc3c4c(c2)CCN4C(=O)CC3)cc1	5	-2	-4	2	0
Clc1ccc(-c2csc(=Nc3cccnc3)n2CCCn2ccnc2)cc1Cl	13	-5	-9	6	-1
COc1cccc(Cn2c(CNS(=O)(=O)c3ccc(C(C)(C)C)cc3)nc3cccnc32)c1	1	1	0	3	0
CCS(=O)(=O)c1ncc(N(Cc2cccc(F)c2)Cc2ccco2)c(C(=O)Nc2ccccc2Cl)n1	6	2	1	1	1
O=C1/C(=C\c2cc([N+](=O)[O-])ccc2O)SC(=S)N1Cc1ccc(Cl)cc1	-5	-6	8	197*	120*
CCOC(=O)c1[nH]c2ccc(OCC)cc2c1NC(=O)CN1CCCC(C)C1 (stereo not drawn)	-36*	-6	5	3	0
Cc1ccnc(NS(=O)(=O)c2ccc(NC(=O)C3CCCCC3C(=O)O)cc2)n1 (stereo not drawn)	9	14	7	2	0
COc1ccccc1CCNC(=O)Cn1ccc2cc(S(=O)(=O)N3CCCC3)ccc21	-31*	-9	-12	7	0
CCCOc1ccc(CSC2=NCCN2)cc1[N+](=O)[O-]	4	-7	3	8	0
Nc1ccc2c(c1)OC1(CCCC1)O2	-37*	-3	4	1	0
CCSc1nc(-c2ccc(Cl)cc2)nc2c1Cc1c(CO)cnc(C)c1O2	9	3	8	1	1
CC1CCCN(CCOCCOc2ccc(Br)cc2Cl)C1 (stereo not drawn)	-32*	-10	0	26	0
COc1ccc(OC)c(CCNC(=O)CCCn2c(=O)c3cccn3c3ccccc32)c1	-12	-4	0	0	0
Cc1ccc(S(=O)(=O)N2CCOCC2)cc1NC(=O)COC(=O)CCC(=O)c1ccc(F)cc1	-31*	-7	7	4	0
CC1(c2ccc([N+](=O)[O-])cc2)Nc2ccccc2S1 (stereo not drawn)	1	3	31*	0	0
CCN(Cc1cccc(OC)c1)CC1CCCN(CCc2cccc(OC)c2)C1 (stereo not drawn)	-39*	-8	3	8	1
COc1ccc(OC)c(/C=C/C(=O)N2CCN(S(=O)(=O)c3ccc(C)cc3C)CC2)c1	26	-2	9	0	0
O=C(Nc1ccncc1)c1sc2ccccc2c1Cl	-41*	-7	4	6	0
NC(=O)C1CCN(CCC(=O)Nc2ccc(Br)cc2)CC1	16	-2	34*	4	1
COc1ccc(NC(=O)c2cc(S(=O)(=O)N3CCCC(C)C3)cn2C)c(OC)c1 (stereo not drawn)	6	-1	0	1	-1
COc1ccc(S(=O)(=O)N2CCC(N3CCN(Cc4ccccc4)CC3)CC2)cc1	-6	-1	31*	-2	0
CSCC(=O)N1CCCC(CO)(Cc2ccccc2C)C1 (stereo not drawn)	-53*	-2	10	2	0
SMILES	D1 antag	D1 PAM	TRHR PAM	D1 ag	TRHR agonist
COC(=O)C1=C(C)NC(=O)C1(NC(=O)c1cc(OC)c(OC)c(OC)c1)C(F)(F)F (stereo not drawn)	10	-3	-3	-1	1
CC(=O)c1ccc(NC(=O)Nc2ccc3snnc3c2)cc1	-74*	-4	5	46*	3
CCOC(=O)c1cnc(N2CCN(c3ccc(C)cc3C)CC2)c2ccccc12	11	-2	6	1	0
O=C(Nc1cccc(S(=O)(=O)C(F)F)c1)c1ccc(Cl)c(S(=O)(=O)N2CCOCC2)c1	-34*	-2	-5	10	0
N#Cc1c(-n2ncnc2-c2ccccc2C(F)(F)F)sc2c1CCCCC2	-24	-1	-2	0	0
CC(C)(C)NS(=O)(=O)c1ccc(CCC(=O)Nc2ccc3c(c2)OCCO3)cc1	5	-2	9	2	0
O=C(CN1C(=O)c2cccnc2Oc2ccc(Cl)cc21)NCCCN1CCCCC1	-38*	3	1	0	0
COc1cccc(NC(=O)Nc2nc(SC(C)(C)C)ns2)c1	-40*	-8	-10	30	5
CC(=O)c1cccc(NS(=O)(=O)c2cccc(S(=O)(=O)c3ccc(Br)cc3)c2)c1	-41*	-1	1	27	0
CN(C)Cc1cc2ccccc2c2c1COC2	1	-1	-1	5	0
Cc1cc(C(=O)O)c2c(=O)n(C)c(=O)n(C)c2n1	6	7	8	-1	1
Cc1nnc(NC(=O)CSCc2cc(=O)c3ccccc3[nH]2)s1	14	0	3	1	0
COc1ccccc1NC(=O)Cn1c(=O)n(-c2ccc(C)cc2)c(=O)c2c1cnn2C	4	1	6	1	0
O=C(CC1C(=O)N(c2ccccc2)C(=O)N1Cc1ccco1)Nc1ccccc1 (stereo not drawn)	-44*	-1	1	1	0
O=C(NCn1ccc(=O)[nH]c1=S)c1ccccc1	-46*	4	4	0	0
COc1ccccc1N1CCN(C(=O)c2cc(-c3ccc(C)c(F)c3)on2)CC1	-81*	-1	-3	2	0
CN(c1ccccc1)S(=O)(=O)c1cccc(C(=O)NCCCN2CCCC2=O)c1	-15	-2	2	2	0
COc1ccc(C(=O)Nc2nnc(SCc3cc(=O)n4cc(Cl)ccc4n3)s2)cc1	0	-2	0	-1	0
Cc1ccccc1NC(=O)c1ccc(CN2CC(=O)N3CCCCC3C2=O)cc1 (stereo not drawn)	-37*	-2	2	2	0
